Screening results deposited in PubChem BioAssay by Fisher Drug Discovery Resource Center.
NPYLR7 agonist: agonists of mosquito NPYLR7 receptor, primary screen, cell-based, Aedes aegypti, calcium fluorescence, mosquito biting behavior; Aedes aegypti neuropeptide Y-like receptor 7 (NPYLR7); HEK293T NPYLR7/Galpha15, GCaMP6s calcium fluorescence; activation, % at 10 µM; 270,000 compounds, 0.15% hits; AID 1259423, 2018; in the data active means activation above about 40%
hcGAS lum: Primary biochemical luminescence assay for human cyclic GMP-AMP synthase inhibitors | 290,000 compounds, 0.081% hits | inhibition, % at 12.5 µM | recombinant h-cGAS, ATP depletion, Kinase-Glo luminescence | Q8N884
Target sequence (Q8N884 whole entry, looked up): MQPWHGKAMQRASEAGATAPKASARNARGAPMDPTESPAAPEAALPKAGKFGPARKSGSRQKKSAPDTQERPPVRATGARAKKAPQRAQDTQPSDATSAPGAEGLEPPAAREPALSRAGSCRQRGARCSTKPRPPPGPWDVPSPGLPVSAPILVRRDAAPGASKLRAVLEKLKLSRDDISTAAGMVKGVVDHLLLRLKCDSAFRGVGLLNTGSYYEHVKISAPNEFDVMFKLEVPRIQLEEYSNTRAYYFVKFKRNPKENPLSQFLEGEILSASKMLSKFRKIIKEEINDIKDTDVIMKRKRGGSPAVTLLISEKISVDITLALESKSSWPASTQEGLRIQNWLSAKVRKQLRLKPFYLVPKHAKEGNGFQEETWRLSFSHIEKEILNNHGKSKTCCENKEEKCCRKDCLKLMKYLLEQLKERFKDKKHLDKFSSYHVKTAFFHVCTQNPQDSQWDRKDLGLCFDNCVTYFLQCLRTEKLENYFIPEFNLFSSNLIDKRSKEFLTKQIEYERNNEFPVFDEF
mcGAS inh: cyclic GMP-AMP synthase inhibitors, mouse, primary biochemical chemiluminescence; AID 1259399, 2018; 160,000 compounds, 0.15% hits; Q8C6L5; recombinant cGAS, Kinase-Glo ATP depletion luminescence; inhibition, % at 12.5 µM
Large screens that a line does not name were inactive; ! = not active in a repeat. Only some compounds are listed: those with a hit (about 0.28% of all), similar ones and a draw of the others. Unless noted, no stated cut-off is given here; in the data, active means inhibition above about 40%; inactive means the rest.

O=C(Cc1ccc2c(c1)CCC2)NCC1CCN(c2ccccc2)C1 (stereo unspecified)	NPYLR7 agonist 49.1
CN(C)CCCN1c2ccccc2Sc2ccc(C(F)(F)F)cc21	none
CCn1cc(C(CC(=O)NCc2ccco2)c2cccc(Cl)c2)c2ccccc21 (stereo unspecified)	none
Cc1cc(NC(=O)CSc2nc3c(-c4ccccc4)c(C)nn3c(=O)[nH]2)no1	hcGAS lum 46
O=C1NC(=S)SC1=Cc1ccc(Cl)cc1	mcGAS inh 55
CC(C)(O)C#Cc1ccc(C(=O)N2CCOc3ccc(CN4CCc5ccccc5C4)cc3C2)cc1	none
Cc1ccc(OCCC(=O)NCCc2ccc(OC(F)F)cc2)cc1	none (no result: mcGAS inh)
CS(=O)(=O)N1CCN(S(=O)(=O)c2cc(Cl)ccc2Cl)CC1	none (no result: mcGAS inh)
C=CCn1c(SCc2ccccc2C#N)nnc1-c1ccccc1F	none
CCOc1ccc(C2=NC(=Cc3cc(OC)c4c(c3)OCCO4)C(=O)O2)cc1OCC	none (no result: mcGAS inh)
CSc1nnc(C)c(=O)n1COC(=O)c1ccc(F)cc1	none
CN(Cc1cc(C(C)(C)C)n[nH]1)c1nc(CCN)nc2ccccc12	none (no result: NPYLR7 agonist, mcGAS inh)
CCOC(=O)c1nnc2ccccc2c1N1CCN(CC)CC1	none
Cc1cc(C=C2Sc3ccccc3N2C)cc(C)[n+]1N1CCN(C)CC1	none (no result: mcGAS inh)
O=C1NC(=S)SC1=Cc1c(F)cccc1Cl	hcGAS lum 48 (no result: mcGAS inh)
O=C(COc1ccccc1)N1CCCC(CNS(=O)(=O)c2cccs2)C1 (stereo unspecified)	NPYLR7 agonist 56.7!
O=[N+]([O-])c1cc(NS(=O)(=O)c2ccc(Cl)c([N+](=O)[O-])c2)c(F)cc1F	none
Oc1ccc(C2=NN=CC2Oc2ccccc2)c(O)c1O (stereo unspecified)	none (no result: mcGAS inh)
N[C@@H](Cc1cc(-c2ccc(Cl)cc2Cl)cc(CP(=O)(O)O)c1O)C(=O)O	hcGAS lum 53 (no result: mcGAS inh)
Nc1ncnc2c1ncn2C1O[C@H](CO)[C@@H](O)[C@@H]1O (stereo partly specified)	none
CN(C)Cc1ccc2ccc3cccc4ccc1c2c34	hcGAS lum 84 (no result: mcGAS inh)
Clc1cc2c(c(CSc3nnnn3-c3ccccc3)c1)OCOC2	hcGAS lum 71.9
Fc1ccc(N2CCN(C3CCCN(Cc4cccn4-c4ccccn4)C3)CC2)cc1 (stereo unspecified)	none
CCOc1nc(Cl)c(C#N)c(-c2ccccc2)c1C#N	hcGAS lum 45 (no result: mcGAS inh)
CCOC(=O)Cn1c(CN2CCN(c3ccc(F)cc3)CC2)nc2c1c(=O)n(C)c(=O)n2C	none (no result: mcGAS inh)
O=C1NC(=S)SC1=Cc1ccc(F)cc1	none
CN1C(=CC=C(C#N)C#N)C=Cc2ccccc21	none (no result: mcGAS inh)
CS(=O)(=O)c1oc(-c2ccc(F)cc2)nc1S(=O)(=O)c1ccc(F)cc1	none (no result: mcGAS inh)
CCc1nc(N=C(N)N)nc2cc(C)ccc12	NPYLR7 agonist 62 (no result: mcGAS inh)
O=C(Nc1ccc(C(F)(F)F)cc1Cl)c1cc([N+](=O)[O-])[nH]n1	none
CCCCc1nc(N2CCCN(C(=O)c3ccc(Cl)cc3Cl)CC2)c2c(-c3ccc4ccccc4c3)noc2n1	none
CC1CCCCN1CC(O)COC12CC3CC(CC(C3)C1)C2 (stereo unspecified)	none
COc1cc(-c2nc(CN3CCN(c4cc(C)cc(C)c4)C(=O)C3)c(C)o2)cc2c1OCO2	none
CSC(=S)N/N=C(/c1ccccc1)c1ccccn1	hcGAS lum 64
Cc1ccc(S(=O)(=O)Nc2cc(Sc3ncn[nH]3)c(O)c3ccccc23)c(C)c1	mcGAS inh 40.5
CC(C)c1nsc(NC2CCOC3(CCCC3)C2)n1 (stereo unspecified)	none
O=C(Nc1ccc(Cl)cc1)N1CCCN(C2CC2)CC1	none (no result: mcGAS inh)
O=C(CCC1CCCC1)Nc1nc(-c2ccccc2Cl)cs1	none (no result: mcGAS inh)
COc1ccc(Oc2cc(N(C)Cc3ccccc3)ncn2)cc1	none
Cc1ccc(C(C)CCN2CCC(C(=O)Nc3ccc(-n4cccn4)cc3)CC2)o1 (stereo unspecified)	none
COc1ccc(S(=O)(=O)NC(C)c2ccncc2)cc1F (stereo unspecified)	none (no result: mcGAS inh)
Cc1cc(C(=O)CSCc2cc(=O)n3c(C)csc3n2)c(C)n1C1CC1	none (no result: mcGAS inh)
O=C1C(Cl)=C(N2CCOCC2)C(=O)N1c1ccccc1F	none (no result: mcGAS inh)
CCCCNC(=O)CCCCCNC(N)=O	NPYLR7 agonist 55 (no result: mcGAS inh)
CCN1/C(=C/C2=CC(=O)CC(C)(C)C2)Sc2ccccc21	NPYLR7 agonist 60 (no result: mcGAS inh)
COCc1cc(C)nc(OCC(=O)N/N=C\c2cc(I)c(O)c([N+](=O)[O-])c2)c1C#N	mcGAS inh 67.4
CC(C)(C)C1CCC(C(=O)OCC(=O)NC23CC4CC(CC(C4)C2)C3)CC1 (stereo unspecified)	none
S=c1n(CN2CCCC2c2ccccc2)cc2ccccn12 (stereo unspecified)	hcGAS lum 54.9 (no result: mcGAS inh)
c1ccn2c(Sc3ncnc4sc5c(c34)CCCC5)nnc2c1	none (no result: mcGAS inh)
Cc1ccc(-c2cc(NC(=O)CCC3CCCC3)n(-c3ccccc3)n2)cc1	none
CN(C)[C@@H]1[C@@H](NC(=O)CCCn2ccnc2)[C@H]2CCO[C@H]21	none (no result: NPYLR7 agonist)
Cc1cc(O)c(CN2CCN(CCO)CC2)c2c1C(=O)/C(=C/c1ccccc1)O2	none
O=C(CN1CCc2ccccc2C1)N1N=C(c2ccccc2F)CC1c1ccc(Cl)cc1 (stereo unspecified)	hcGAS lum 60
CSCCC(C(=O)O)N1C(=O)/C(=C/c2ccc(O)cc2)SC1=S (stereo unspecified)	NPYLR7 agonist 74.4
O=C(C=Cc1ccc(F)cc1)N1CCN(S(=O)(=O)c2ccc3c(c2)OCCCO3)CC1	none
CCCCC(=O)Oc1ccccc1C(=O)O	none (no result: NPYLR7 agonist)
COc1ccc(NC(=O)/C=C/c2cc(C)n(C3CC3)c2C)cn1	none
Cc1ccc(S(=O)(=O)N2CCOCC2)cc1C(=O)Nc1ccc(Cl)cn1	none
CNC(=O)NC(=O)CCN1CC(c2ccccc2Cl)c2c([nH]c3ccccc23)C1C (stereo unspecified)	NPYLR7 agonist 40.5 (no result: mcGAS inh)
COC(=O)c1cccc(NC(=O)Cn2nc3c(N4CCC(C)CC4)nccn3c2=O)c1	none
CCCN(Cc1cc(C)ccc1C)CC(O)Cc1ccccc1 (stereo unspecified)	mcGAS inh 62
COc1ccc(Nc2cc3c(cn2)nc(-c2ccc(OC)c(OC)c2)n3C)cc1	none
Cc1nc(=O)c(-c2ccccc2)c(C)n1-c1ccccc1O	NPYLR7 agonist 80.2
O=C(c1ccccc1CCc1ccccc1)N1CCN(c2ncccn2)CC1	none (no result: mcGAS inh)
Cc1ccc(-n2c(SCc3nc(C(=O)N4CCN(c5ccccc5F)CC4)cs3)nnc2-c2cccnc2)cc1	none
O=C(Nc1ccc(-c2nc3cc(Cl)ccc3o2)cc1)c1ccc2ccccc2c1	none
O=C(Nc1ncccc1O)c1nc(-c2ccccc2)n2c1CCCCC2	hcGAS lum 66
COCCCNCc1c(-c2ccc(F)cc2)noc1N1CCOCC1	NPYLR7 agonist 46 (no result: mcGAS inh)
CC(NC(=O)C1=NN(c2ccccc2)C(=O)CC1)c1ccc(C#N)cc1 (stereo unspecified)	none (no result: mcGAS inh)
O=c1cc(-c2ccccc2)n2c(=S)[nH]nc2[nH]1	hcGAS lum 64 (no result: mcGAS inh)
CC(C)(C)c1ccc(C(=O)N2CCN(c3ccc(-n4cccn4)nn3)CC2)cc1	none (no result: mcGAS inh)
CCn1c(O)c(C=Nc2c(C)nn(C)c2C)c(=O)n(CC)c1=S	none
CCN1C(=O)/C(=C2\SC(=S)NC2=O)c2ccccc21	none
Cc1csc(N2C(=N)SCC2=O)n1	hcGAS lum 42
Cc1ccccc1-n1c(-c2ccc(Cl)cc2)cc(C(=O)NC(C)C(C)C)c1C (stereo unspecified)	none
O=C(CC1Sc2ccc(Cl)cc2NC1=O)NC1CCOc2ccccc21 (stereo unspecified)	none (no result: mcGAS inh)
CCc1cc(=O)[nH]c2n[nH]c(=S)n12	none (no result: mcGAS inh)
Cc1[nH]c2ccccc2c1C=NC1CCS(=O)(=O)C1 (stereo unspecified)	none
COc1cc(/C=C2\SC(=S)N(C(C)C(=O)O)C2=O)ccc1O (stereo unspecified)	NPYLR7 agonist 81.8
